Rows were chosen to be rich in hits. Some 1.8% of all compounds tested hit in one or more screens of this group.
PDI turbidity: blocks human protein disulfide isomerase activity. P07237. PDI insulin aggregation turbidity, A650, 90 min. inhibition, % at 10 µM. 350,000 compounds, 0.052% hits;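 active means mean inhibition across replicates of 30% or more, whatever share of single replicates reach that level; inconclusive means mean inhibition below 30% while every single replicate reaches 30%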
DENV2 CPE rescue: DENV2-induced cell death inhibition | 350,000 compounds, 1.7% hits | CPE inhibition, % at 9.99 µM | AID 651640 | DENV2-infected cells, cytopathic effect rescue, plate reader; in the data active means CPE inhibition above about 20%, passing the limit was not always enough; inconclusive means no clear call, values can overlap the other calls; tested in BHK-21 cells;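 further: 0% = median of neutral control wells and 100% = median of positive control wells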
MLL AF4-AF9 inh: blocks AF4 peptide binding to human AF9; P42568; AlphaScreen, biotin-AF4 peptide binding to FLAG-AF9; inhibition, % at 10 µM; 350,000 compounds, 0.47% hits;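 active means every replicate reaching a set inhibition limit, whatever the replicate mean, cut at about 25% in these data; inconclusive means mean inhibition reaches that limit but some replicates miss it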;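 further: 0% = plate neutral control median and 100% = total signal loss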
ERAP1 inh: inhibitors of human ERAP1 aminopeptidase; Q9NZ08; recombinant ERAP1, Leu-AMC fluorescence, 60 min; inhibition, % at 10.7 µM; 340,000 compounds, 0.15% hits; AID 652197;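 active means mean replicate inhibition of at least 30%, or all replicates individually reaching that 30% level; inactive means mean below 30% and not every replicate reaching it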;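 further: 0% = neutral control wells and 100% = L-leucinethiol positive control wells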
ERp5 inh: inhibitors of human ERp5; ERp5 insulin aggregation, absorbance 650 nm, 90 min; inhibition, % at 9.99 µM; 350,000 compounds, 0.05% hits; AID 651711;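 active means mean replicate inhibition above about 25%, with every replicate also reaching it, limit read from the data, passing the limit was not always enough; inconclusive means only one of those two criteria met; inactive means neither criterion met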
Target sequence (Q15084 whole entry, looked up): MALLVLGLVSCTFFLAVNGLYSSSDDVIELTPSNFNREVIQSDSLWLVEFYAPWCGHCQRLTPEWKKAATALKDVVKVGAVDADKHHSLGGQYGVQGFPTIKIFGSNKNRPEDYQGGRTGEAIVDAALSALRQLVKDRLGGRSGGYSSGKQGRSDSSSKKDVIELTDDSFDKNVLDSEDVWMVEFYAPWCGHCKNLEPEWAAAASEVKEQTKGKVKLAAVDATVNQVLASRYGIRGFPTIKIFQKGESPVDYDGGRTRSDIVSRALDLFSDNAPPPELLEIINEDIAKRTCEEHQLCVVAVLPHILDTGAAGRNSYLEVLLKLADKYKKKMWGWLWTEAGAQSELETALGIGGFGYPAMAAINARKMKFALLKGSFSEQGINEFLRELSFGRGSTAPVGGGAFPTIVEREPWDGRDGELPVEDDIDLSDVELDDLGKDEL
* hit, by the source's call; ? = inconclusive; · = no result given.

SMILES	PDI turbidity	DENV2 CPE rescue	MLL AF4-AF9 inh	ERAP1 inh	ERp5 inh
CNC[C@@H]1Oc2ccc(NS(=O)(=O)c3ccc(Cl)cc3)cc2C(=O)N([C@@H](C)CO)C[C@@H]1C	·	8.5	-3.7	3.1	-4.3
Cc1ccc(Cc2c(-c3ccc(Cl)cc3)nc3ccc(Cl)cn23)cc1	3.3	-2.3	-0.5	0.2	-6.2
CN1C[C@@H]2[C@H](c3ccccc31)[C@@H](CO)N2Cc1ccccc1	·	44.2*	1.7	-1.7	6.9
O=C(NC(c1ccc(Cl)cc1)c1cc(Cl)c2cccnc2c1O)c1cccnc1 (configuration not stated)	-21.1	·	·	·	·
CN(C)CCn1c(=O)n(-c2ccc(F)cc2)c(=O)c2c3c(sc21)CCCCC3	-0.9	-11.4	0.3	6.3	2.4
COc1ccc(S(=O)(=O)N2CCC3CC2c2cc(-c4ccc5c(c4)OCO5)ccc23)cc1 (configuration not stated)	·	88.7*	0.2	-2.3	1.1
COc1cccc(S(=O)(=O)N2C[C@@H](O)COC[C@@H]3O[C@@H](CC(=O)N4CCCCC4)CC[C@H]32)c1	·	29.1*	-0.1	-4.0	1.6
CCC(=O)Nc1ccc2c(c1)C(=O)N(C)C[C@H](OC)[C@H](C)CN(Cc1ccccc1OC)[C@H](C)CO2	·	-5.5	-6.9	-1.5	1.2
Cn1cnc(Sc2ncnc3nc[nH]c23)c1[N+](=O)[O-]	0.7	-1.3	-2.1	41.1*	2.9
Cc1ccc(S(=O)(=O)Nc2cccc3c2O[C@H](CN(C)Cc2ccc(C(F)(F)F)cc2)[C@@H](C)CN([C@@H](C)CO)C3=O)cc1	·	-1.6	2.9	-0.8	1.6
CO[C@H]1CN(C)C(=O)c2cc(NC(=O)C3CC3)ccc2OC[C@H](C)N(C(=O)c2ccccc2F)C[C@@H]1C	·	0.3	-0.9	8.2	1.3
Cc1[nH]c2ccccc2c1C(=O)CSc1ccccc1	-6.7	·	·	·	·
O=C(NCc1ccccc1)[C@]1(CCS(=O)(=O)c2ccccc2)N=C(c2ccc(OCCCO)cc2)O[C@@H]1c1ccccc1	·	1.3	-3.0	-6.6	-2.6
C[C@@H]1CN([C@H](C)CO)C(=O)Cc2cc(N(C)C)ccc2O[C@H]1CN(C)Cc1ccc(-c2ccccc2)cc1	·	11.7	35.6*	7.7	2.5
CN1C(=O)c2cc(NC(=O)C3CCCC3)ccc2OC[C@H]2O[C@@H](CC(=O)Nc3ccccc3)CC[C@H]21	·	4.3	-1.3	-2.1	-3.0
C/C=C/c1ccc([C@@H]2[C@H](CO)N(C(=O)CN(C)C)C23CN(C(=O)C2CCCC2)C3)cc1	·	7.8	5.1	0.3	-2.8
CCCC[C@@H](O)C1=C(C)Cn2c(=O)n(-c3ccccc3)c(=O)n2[C@H]1CO	·	-7.5	-5.4	-2.1	-2.1
Brc1ccc(-c2noc3c2-c2nc(-c4ccccc4)sc2CC3)cc1	-5.8	128.5*	1.5	·	6.5
C#CCOCCOCCOCCNc1nc(N2CCN(C(=O)C([C@@H](C)O)n3cc([C@@H](N)CCCCN)nn3)CC2)nc(N2CCN(C(=O)[C@H](CCC(=O)O)n3cc([C@@H](N)[C@H](C)CC)nn3)CC2)n1 (some centres not stated)	7.5	7.8	1.6	-2.8	2.0
COc1ccc(NC(=O)Nc2ccc3c(c2)C(=O)N([C@H](C)CO)C[C@H](C)[C@@H](CN(C)Cc2ccc(C(F)(F)F)cc2)O3)cc1	·	20.1*	-6.7	1.3	-2.9
C[C@@H](NC(=O)C[C@@H]1CC[C@@H]2[C@H](COC[C@@H](O)CN2C(=O)Nc2ccccc2)O1)c1ccccc1	·	1.5	-2.1	0.1	9.5
C[C@@H]1CN([C@H](C)CO)C(=O)c2cc(NS(C)(=O)=O)ccc2O[C@@H](C)CCCCO[C@H]1CN(C)S(=O)(=O)c1ccc(F)cc1	·	26.6*	0.5	0.9	-1.5
C[C@H](CO)N1C[C@H](C)[C@H](CN(C)C(=O)Nc2ccc3c(c2)OCO3)Oc2c(NC(=O)Nc3ccc(C(F)(F)F)cc3)cccc2C1=O	·	-5.2	·	·	·
COc1ccc2c3c([nH]c2c1)[C@H](CO)N(CC1CCOCC1)CC31CN(C(=O)C2CC2)C1	·	18.0	0.4	·	2.4
CC(C)=NNC(=O)CN1C(=O)NC2NC(=O)NC21 (configuration not stated)	5.1	33.7*	-3.1	-2.0	4.9
C[C@@H]1CN([C@H](C)CO)C(=O)Cc2cc(NC(=O)Cc3cn(C)c4ccccc34)ccc2O[C@H]1CN(C)Cc1ccc(C(F)(F)F)cc1	·	33.0*	-4.7	0.9	-2.2
